Molecules are shown by their SMILES. “And” between values parts separate entries of the source, which are not always exact repeats. Equal entries are not always repeated. Inconclusive results are not listed. A number with no mark means an inactive call. The source made the active and inactive calls. Calls come from the whole dose curve; as a rule, active = well fitted curve in the direction sought with a large enough effect; inconclusive = small, poorly fitted or top-dose-only effect, or another doubt; inactive = no such curve, though single readings can be large; an effect the other way counts as inactive or inconclusive.

For 31 molecules, max response and Potency results are on record in PubChem BioAssay (NCATS).

Test [1] in a line: qHTS Assay for Identifying Gametocytocidal Compounds (AID 743244).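 For max response: actives lower the fluorescent signal which means gametocytes are killed.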 The note with it: P. falciparum 3D7 stage III-V gametocytes, alamarBlue, 72 h; max response: hits give low values. The procedure, abridged: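 A resazurin-based viability read-out was applied to mature P. falciparum gametocytes: 72 h compound treatment, then 24 h dye incubation, with falling fluorescence signalling gametocytocidal effect.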
A general note: qHTS replaces the single test concentration by a dilution series.

Test [2] in a line: qHTS assay to identify small molecule inhibitors of chordoma cells - UCH-1 (AID 1259355). For Potency: series mostly up to about 46 µM. Note: nearly all actives have a fitted effect of over 55% in size. The procedure, abridged:
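800 cells/well, overnight attach; compounds pinned at 15 concs, then auranofin/camptothecin/doxorubicin/rubitecan/topotecan combo added; 48hr 37 C, 5% CO2; CellTiter-Glo, 30min RT, luminescence.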

Test [3] in a line: qHTS assay to identify small molecule inhibitors of chordoma cells - UCH-2 (AID 1259356).
A short description of test [4]: P-glycoprotein substrates identified in KB-8-5-11 adenocarcinoma cell line, qHTS therapeutic library screen (AID 1346987). Note: nearly all actives have a fitted effect of over 65% in size. The procedure, abridged: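 Luminescence from CellTiter-Glo, read 5 min after addition, quantified survival of KB-8-5-11 (P-gp-overexpressing) cells exposed to compounds for 72 h. AC50 was derived from concentration-response curves.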
% is set by controls: 0 for no effect and ±100 for the full control effect; potency is the fitted concentration of half-maximal effect.

Consider `CC(=O)O[C@H]1CC[C@@]2(C)C(=CC[C@@H]3[C@@H]2CC[C@]2(C)C(=O)CC[C@@H]32)C1`, for which, in test [1], the max response is 5.11%. In addition, the Potency entry in test [2], in test [3] and in test [4] was “inactive” each time.
`COc1cc2c(cc1OC)[C@@]13CCN4CC5=CCO[C@H]6CC(=O)N2[C@H]1[C@H]6[C@H]5C[C@H]43`: the max response in test [1] is 18.6%. Moreover, the Potency entry in test [2], in test [3] and in test [4] was “inactive” each time.
With `O=C(NC(=O)c1c(F)cccc1F)Nc1ccc(Cl)c(Oc2ncc(C(F)(F)F)cc2Cl)c1`, the max response in test [1] was -9.15%. Besides, the Potency result in test [2], in test [3] and in test [4] was “inactive” each time.
For `c1csc(C2(N3CCCCC3)CCCCC2)c1`, in test [1], the max response is -3.82%. For the same molecule, the Potency entry in test [2], in test [3] and in test [4] was “inactive” in each case.
As to `CC(=O)O[C@H]1C[C@H](O[C@H]2[C@@H](O)C[C@H](O[C@H]3[C@@H](O)C[C@H](O[C@H]4CC[C@@]5(C)[C@H](CC[C@@H]6[C@@H]5C[C@@H](O)[C@]5(C)[C@@H](C7=CC(=O)OC7)CC[C@]65O)C4)O[C@@H]3C)O[C@@H]2C)O[C@H](C)[C@H]1O[C@@H]1O[C@H](CO)[C@@H](O)[C@H](O)[C@H]1O`, the max response in test [1] is -19.5%. Further, the figures for the Potency in test [2], in test [3] and in test [4] were 0.251 µM (active), 0.146 µM (active) and 0.206 µM (active), respectively.
For `O=c1ccc2cc(O[C@@H]3O[C@H](CO)[C@@H](O)[C@H](O)[C@H]3O)c(O)cc2o1`, in that order: 0.481%, “inactive”, “inactive” and “inactive”.
On to `[H+].[H+].[Hg+2].[O-]B([O-])[O-].[c-]1ccccc1`, for which the Potency in test [1] is 3.55 µM (active); in test [2], 8.91 µM (active); in test [3], 13 µM (active); in test [4], 1.3 µM (active).
In the case of `[2H]C([2H])([2H])[C@H](N)Cc1ccccc1`, the max response in test [1] is 14.3%. Further, the Potency result in test [2], in test [3] and in test [4] was “inactive” in each case.
As for `CCC/C=C/C=C/C(=O)O[C@H]1/C(=C/C(=O)OC)C[C@H]2C[C@H]([C@@H](C)O)OC(=O)C[C@H](O)C[C@@H]3C[C@H](OC(C)=O)C(C)(C)[C@](O)(C[C@@H]4C/C(=C/C(=O)OC)C[C@H](/C=C/C(C)(C)[C@]1(O)O2)O4)O3`, the max response in test [1] is -10.9%. For the same molecule, the Potency result in test [2], in test [3] and in test [4] was “inactive” each time.
`O[C@H]1[C@H]2[C@H](O)CCCN2C[C@H]1O`: the max response in test [1] was -8.84%. Besides, the Potency result in test [2], in test [3] and in test [4] was “inactive” in each case.
Consider `CC(=O)O[C@H]1C[C@H](O[C@H]2[C@@H](O)C[C@H](O[C@H]3[C@@H](O)C[C@H](OC4CC[C@@]5(C)[C@H](CC[C@@H]6[C@@H]5CC[C@]5(C)[C@@H](C7=CC(=O)OC7)CC[C@]65O)C4)O[C@@H]3C)O[C@@H]2C)O[C@H](C)[C@H]1O[C@@H]1O[C@H](CO)[C@@H](O)[C@H](O)[C@H]1O` (some centres undefined), for which, in test [1], the max response is 9.96%. In addition, the Potency in test [2] was 0.447 µM (active); in test [3] it was 0.259 µM (active); in test [4], 0.259 µM (active).
Turning to `Clc1ccc(C2(Cn3cncn3)OCCO2)c(Cl)c1`, the max response in test [1] was -2.25%. The Potency result in test [2], in test [3] and in test [4] was “inactive” in each case.
On to `CCC(=O)O[C@]1(c2ccccc2)CCN(C)C[C@H]1C`, for which the max response in test [1] was -3.07%. Moreover, the Potency result in test [2], in test [3] and in test [4] was “inactive” throughout.
`C[N+]1([O-])[C@@H]2CC[C@H]1CC(OC(=O)C(CO)c1ccccc1)C2` (some centres undefined): in test [1], the max response was 6.16% and -9.54%. Further, the Potency entry in test [2], in test [3] and in test [4] was “inactive” each time.
Regarding `O=C1CN(O)C(c2ccccc2)=c2cc(Cl)ccc2=N1`, in test [1], the max response is 0.268%. Moreover, the Potency entry in test [2], in test [3] and in test [4] was “inactive” in each case.
With `CC(Cc1ccccc1)NC=O` (centres undefined), in test [1], the max response is -3.98%. For the same molecule, the Potency entry in test [2], in test [3] and in test [4] was “inactive” each time.
With `CC[N+](C)(CC)CCOC(=O)C(O)(c1ccccc1)c1ccccc1`, the max response in test [1] was 11.5%. For the same molecule, the Potency result in test [2], in test [3] and in test [4] was “inactive” each time.
Consider `CN(C)CCCCCCN(C)C` (tested in a mixture with another compound), for which the max response in test [1] is 14.8%. Further, the Potency entry in test [2], in test [3] and in test [4] was “inactive” throughout.
Consider `COc1ccc2c3c1O[C@H]1[C@@H](O)C=C[C@H]4[C@@H](C2)NCC[C@@]341`, for which the max response in test [1] is -9%. Besides, the Potency entry in test [2], in test [3] and in test [4] was “inactive” in each case.
For `CCCC(C)C1(CC)C(=O)NC(=O)NC1=O` (centres undefined), the max response in test [1] was -3.05%. Also, the Potency result in test [2], in test [3] and in test [4] was “inactive” in each case.
Regarding `O=C1OC2(c3cc(Br)c(O)cc3Oc3c2cc(Br)c(O)[c]3[Hg])c2ccccc21` (centres undefined), the max response in test [1] was -1.46%. Further, the Potency entry in test [2], in test [3] and in test [4] was “inactive” each time.
As for `CNc1ccc(C(=O)CC(O)CCC(C)C2OC(=O)CC(O)CC(=O)CC(O)CC(O)CC(O)CC(O)CC3(O)CC(O)C(C(=O)OC)C(CC(O[C@@H]4O[C@H](C)[C@@H](O)[C@H](N)[C@@H]4O)/C=C/C=C/C=C/C=C/C=C/C=C/C=C/C2C)O3)cc1` (some centres undefined), the max response in test [1] was 22.8%. The Potency result in test [2], in test [3] and in test [4] was “inactive” throughout.
On to `CO[C@H]1[C@@H](O)C[C@H](O[C@H]2[C@@H](O)C[C@H](O[C@H]3[C@@H](O)C[C@H](O[C@H]4CC[C@@]5(C)[C@H](CC[C@@H]6[C@@H]5C[C@@H](O)[C@]5(C)[C@@H](C7=CC(=O)OC7)CC[C@]65O)C4)O[C@@H]3C)O[C@@H]2C)O[C@@H]1C`, for which, in test [1], the max response was -9.7%. For the same molecule, the Potency in test [2] was 0.355 µM [with auranofin plus four topoisomerase inhibitors] (active); in test [3], 0.058 µM (active); in test [4], 0.259 µM (active).
Turning to `CCNCC(O)c1cccc(O)c1` (centres undefined), the max response in test [1] is -3.84%. The Potency entry in test [2], in test [3] and in test [4] was “inactive” each time.
With `CCC1(C)CC(=O)NC(=O)C1`, the max response in test [1] was 2.58%. Moreover, the Potency result in test [2], in test [3] and in test [4] was “inactive” throughout.
Consider `CCCCC[C@@H](O)C1C(=O)OC(C)[C@H](O)/C=C/C=C/C=C/C=C/C=C(\C)C(O)C(O)C(O)C[C@H](O)C[C@H](O)C[C@H](O)C[C@H](O)C[C@@H]1O` (some centres undefined), for which the max response in test [1] was 0.532% and 10.2%. Further, the Potency result in test [2], in test [3] and in test [4] was “inactive” each time.
For `CCCC(=O)OC(C(Cl)(Cl)Cl)P(=O)(OC)OC` (centres undefined), the max response in test [1] is -0.455%. Further, the Potency entry in test [2], in test [3] and in test [4] was “inactive” in each case.
In the case of `O=C1CN=C(c2ccccc2)c2cc(Cl)ccc2N1CC1CC1`, the max response in test [1] was -0.952%. Further, the Potency result in test [2] and in test [3] was “inactive” each time. Moreover, in test [4], the Potency was 9.2 µM (active).
Turning to `NCC[C@H](O)C(=O)N[C@@H]1C[C@H](N)[C@@H](O[C@H]2O[C@H](CN)[C@@H](O)[C@H](O)[C@H]2N)[C@H](O[C@@H]2O[C@H](CO)[C@@H](O)[C@H]2O)[C@H]1O`, the max response in test [1] was 16.1%. In addition, the Potency entry in test [2], in test [3] and in test [4] was “inactive” each time.
Take `Clc1ccc(Cl)cc1`: in test [1], the max response was -1.73%. Further, the Potency entry in test [2], in test [3] and in test [4] was “inactive” each time.
Turning to `CN(C)[C@H](Cc1ccccc1)c1ccccc1`, in test [1], the max response is -4.16%. Moreover, the Potency result in test [2], in test [3] and in test [4] was “inactive” in each case.
